Activity calls are given as the source filed them.
How the values were obtained:
[1] = system: Wnt5a (protein binding on small-molecule microarray); assay: Wnt5a binders on small-molecule microarray, primary screen, biophysical, 635/667 nm fluorescence (AID 1142); conditions: 635 nm fluorescence, higher = more signal;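 note: fluorescence read at 667 nm with signal to noise per printed feature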
[2] = cell viability in Huh7 cells, primary screen, cytotoxicity control for HCV replication inhibitor project, CellTiter-Glo luminescence, basal, 48 h (AID 1143); conditions: Huh7 HCV replicon, higher = more signal, called active from +8 up or from −8 down;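 note: Huh7 hepatoma cells carrying a hepatitis C replication reporter with no stimulus; test concentration not given here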
[3] = CREB reporter modulators without forskolin, primary screen, cell-based, PC12, CRE-LacZ reporter, unstimulated (AID 1145); conditions: no forskolin, luminescence, 4.5 h, higher = more signal, called active from +8 up or from −8 down
[4] = CREB reporter modulators under forskolin, primary screen, cell-based, PC12, CRE-LacZ reporter, forskolin-stimulated (AID 1146); conditions: luminescence, 4.5 h, higher = more signal, called active from +8 up or from −8 down;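 note: PC12 cells with 6xCRE LacZ reporter stimulated by forskolin 10 µM; beta-galactosidase reporter signal reflecting CREB driven transcription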
[5] = biological target: Streptavidin (Streptomyces avidinii) (UniProt P22629); assay: streptavidin binders on small-molecule microarray, primary screen, artefact control for SMM compound annotation, biophysical, 635/667 nm fluorescence (AID 1147); conditions: streptavidin binding, higher = more signal;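 note: signal reflects streptavidin binding to arrayed compounds as a control protein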
[6] = small-molecule binders of probe aInhba, primary screen, biochemical, small-molecule microarray, 635/667 nm fluorescence (AID 1148); conditions: higher = more signal;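 note: score merges 667nm spot fluorescence with signal-to-noise for antibody binding to printed compounds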
[7] = biological target: Torsin-1A (Homo sapiens) (UniProt O14656); assay: torsin A binders from cell lysate, primary screen, small-molecule microarray, wild-type, 635/667 nm (AID 1149); conditions: COS7 hTOR1A-WT lysate, 635 nm fluorescence, higher = more signal
[8] = biological target: Torsin-1A (Homo sapiens) (UniProt O14656); assay: small-molecule binders of mutant TOR1A in lysate, primary screen, cell lysate, small-molecule microarray, COS7 lysate, 635/667 nm fluorescence (AID 1150); conditions: COS7 hTOR1A mutant lysate, 635 nm fluorescence, higher = more signal;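 note: score pools 667 nm emission and signal to noise measuring lysate protein binding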
[9] = system: Sonic hedgehog protein (Shh); assay: small-molecule binders of Shh protein, primary screen, biochemical, small-molecule microarray, 635/667 nm fluorescence (AID 1151); conditions: small-molecule microarray binding, 635 nm fluorescence; higher = more signal;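 note: Shh protein binding to compounds spotted on small-molecule microarray slides; score combines spot fluorescence intensity with signal-to-noise across triplicate slides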
[10] = E. coli DRC41 culture turbidity changes, primary screen, E. coli filamentation inducer project, strain DRC41, OD650, 48 h (AID 1152);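 note: E. coli MC1000 strain DRC41 lacking acrAB efflux pump and sulA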; conditions: E. coli DRC41 (acrAB sulA), higher = more signal, called active from +8 up or from −8 down
[11] = small-molecule binders of probe aLefty1, primary screen, biochemical, small-molecule microarray, 635/667 nm fluorescence (AID 1153); conditions: higher = more signal;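 note: score merges spot fluorescence with signal-to-noise ratio from the scanned slide images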
[12] = PSAC antagonists in infected red cells, primary screen, cell-based, P. falciparum Indochina, OD700, 1 h (AID 1154); conditions: P. falciparum Indochina infected RBC osmotic lysis, higher = more signal, called active from +8 up or from −8 down
[13] = PSAC antagonists in infected red cells, primary screen, cell-based, P. falciparum Indochina, OD700, 2 h (AID 1155);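 note: lysis reports solute entry through the parasite surface anion channel PSAC; channel blockers reduce lysis of infected cells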; conditions: P. falciparum Indochina infected erythrocytes, osmotic lysis OD700; higher = more signal, called active from +8 up or from −8 down
[14] = osmotic lysis modulators in infected erythrocytes, primary screen, PSAC antagonist project, cell-based, P. falciparum Indochina, OD700, 3 h (AID 1156); conditions: higher = more signal, called active from +8 up or from −8 down
[15] = PSAC antagonists in infected red cells, primary screen, cell-based, P. falciparum Indochina, OD700, 18 h (AID 1157); conditions: P. falciparum Indochina infected erythrocytes, osmotic lysis OD700, 18 h; higher = more signal, called active from +8 up or from −8 down
[16] = modulators of S6 phosphorylation in cells, primary screen, cell-based, A549, cytoblot, luminescence, serum-stimulated (AID 1158); conditions: A549 phospho-S6 cytoblot, 5 h, higher = more signal;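 note: serum-stimulated A549 lung adenocarcinoma cells; signal is phosphorylated S6 detected by cytoblot immunostaining with HRP secondary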
[17] = biological target: NADPH oxidase 2 (Homo sapiens) (UniProt P04839); assay: NOX2-dependent H2O2 signal modulators, primary screen, NOX inhibitor project, cell-based, HEK293-NOX2, PMA-stimulated, Amplex Red fluorescence (AID 1159); conditions: 45 min, higher = more signal, called active from +8 up or from −8 down; note: test concentration not given here
[18] = biological target: NADPH oxidase 4 (Homo sapiens) (UniProt Q9NPH5); assay: NOX4-dependent H2O2 signal modulators, primary screen, NOX inhibitor project, cell-based, HEK293-NOX4, tetracycline-induced, Amplex Red fluorescence (AID 1160); conditions: 45 min, higher = more signal, called active from +8 up or from −8 down
[19] = biological target: NADPH oxidase 5 (Homo sapiens) (UniProt Q96PH1); assay: NOX5-dependent H2O2 signal modulators, primary screen, NOX inhibitor project, cell-based, HEK293-NOX5, Amplex Red fluorescence (AID 1161); conditions: HEK293-NOX5, ionomycin, 45 min, higher = more signal
Chain of NADPH oxidase 5 (Homo sapiens) (Q96PH1 whole entry, looked up): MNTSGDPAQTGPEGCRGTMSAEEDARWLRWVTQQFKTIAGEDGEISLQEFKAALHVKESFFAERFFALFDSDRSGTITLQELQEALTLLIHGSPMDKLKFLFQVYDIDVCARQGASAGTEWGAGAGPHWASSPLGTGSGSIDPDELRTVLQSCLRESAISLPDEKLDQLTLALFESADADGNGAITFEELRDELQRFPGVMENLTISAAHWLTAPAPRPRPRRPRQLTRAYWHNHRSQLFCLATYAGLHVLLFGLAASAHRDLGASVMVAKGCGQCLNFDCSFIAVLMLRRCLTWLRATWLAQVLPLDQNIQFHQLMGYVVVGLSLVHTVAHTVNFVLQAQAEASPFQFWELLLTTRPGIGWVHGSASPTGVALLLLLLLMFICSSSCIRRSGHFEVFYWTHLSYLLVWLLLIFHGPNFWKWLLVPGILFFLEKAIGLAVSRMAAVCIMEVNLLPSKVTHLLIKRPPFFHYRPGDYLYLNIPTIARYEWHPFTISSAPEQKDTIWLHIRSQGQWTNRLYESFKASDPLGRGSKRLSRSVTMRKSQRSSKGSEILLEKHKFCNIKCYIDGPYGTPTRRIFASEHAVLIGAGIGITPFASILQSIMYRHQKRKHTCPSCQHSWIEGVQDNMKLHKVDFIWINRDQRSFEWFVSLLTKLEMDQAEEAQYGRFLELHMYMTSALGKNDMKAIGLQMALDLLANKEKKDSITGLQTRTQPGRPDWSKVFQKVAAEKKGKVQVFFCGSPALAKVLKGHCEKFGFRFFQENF

Chain of NADPH oxidase 4 (Homo sapiens) (Q9NPH5 whole entry, looked up): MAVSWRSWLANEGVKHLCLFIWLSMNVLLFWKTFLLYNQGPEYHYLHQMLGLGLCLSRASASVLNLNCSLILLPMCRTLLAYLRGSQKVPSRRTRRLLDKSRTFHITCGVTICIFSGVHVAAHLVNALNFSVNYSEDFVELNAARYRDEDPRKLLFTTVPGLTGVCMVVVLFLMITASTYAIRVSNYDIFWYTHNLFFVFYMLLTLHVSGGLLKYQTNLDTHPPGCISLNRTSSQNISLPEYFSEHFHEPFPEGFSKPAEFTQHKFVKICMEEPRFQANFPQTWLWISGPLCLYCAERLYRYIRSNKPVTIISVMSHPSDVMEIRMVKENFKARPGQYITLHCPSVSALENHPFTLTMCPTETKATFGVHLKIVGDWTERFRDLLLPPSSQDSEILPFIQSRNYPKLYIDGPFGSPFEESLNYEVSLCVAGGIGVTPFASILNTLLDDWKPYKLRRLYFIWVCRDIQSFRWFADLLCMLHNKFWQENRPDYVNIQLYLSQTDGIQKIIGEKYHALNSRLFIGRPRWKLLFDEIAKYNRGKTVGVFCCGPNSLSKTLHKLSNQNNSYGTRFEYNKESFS
Chain of NADPH oxidase 2 (Homo sapiens) (P04839 whole entry, looked up): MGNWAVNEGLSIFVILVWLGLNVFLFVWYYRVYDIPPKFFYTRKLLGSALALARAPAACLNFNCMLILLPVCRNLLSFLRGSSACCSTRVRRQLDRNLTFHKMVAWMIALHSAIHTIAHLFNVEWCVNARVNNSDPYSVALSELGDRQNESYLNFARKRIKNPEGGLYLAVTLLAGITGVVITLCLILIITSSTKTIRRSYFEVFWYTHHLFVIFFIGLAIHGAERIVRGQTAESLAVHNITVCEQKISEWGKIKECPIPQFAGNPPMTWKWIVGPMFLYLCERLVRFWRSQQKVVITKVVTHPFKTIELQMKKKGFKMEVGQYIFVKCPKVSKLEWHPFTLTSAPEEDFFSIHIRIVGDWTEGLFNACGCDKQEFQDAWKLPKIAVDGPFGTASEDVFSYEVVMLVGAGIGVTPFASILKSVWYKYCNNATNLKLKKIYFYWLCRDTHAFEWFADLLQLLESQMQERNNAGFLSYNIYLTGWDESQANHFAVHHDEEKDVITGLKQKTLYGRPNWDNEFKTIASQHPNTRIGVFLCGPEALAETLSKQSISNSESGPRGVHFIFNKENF
Chain of Torsin-1A (Homo sapiens) (O14656 whole entry, looked up): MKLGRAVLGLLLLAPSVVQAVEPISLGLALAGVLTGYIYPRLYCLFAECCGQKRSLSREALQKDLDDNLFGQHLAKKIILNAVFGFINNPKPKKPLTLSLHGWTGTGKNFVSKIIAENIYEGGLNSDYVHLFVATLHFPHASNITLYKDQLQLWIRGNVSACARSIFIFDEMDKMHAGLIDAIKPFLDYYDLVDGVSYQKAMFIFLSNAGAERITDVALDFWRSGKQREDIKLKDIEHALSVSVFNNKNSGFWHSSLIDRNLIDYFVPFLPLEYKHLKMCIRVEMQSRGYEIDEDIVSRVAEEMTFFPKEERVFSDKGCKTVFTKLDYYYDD
Chain of Streptavidin (Streptomyces avidinii) (P22629 whole entry, looked up): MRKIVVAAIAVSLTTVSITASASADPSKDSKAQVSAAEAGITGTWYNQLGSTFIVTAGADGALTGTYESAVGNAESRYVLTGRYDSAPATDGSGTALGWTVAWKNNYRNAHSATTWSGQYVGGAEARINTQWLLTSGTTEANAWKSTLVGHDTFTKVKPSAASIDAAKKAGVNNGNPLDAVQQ

C=C(CCCC)C(=O)CC[C@@H](OC(=O)c1cccnc1)c1cccc(OCCO)c1
composite z-score [1]: 0.38 | z-score [2]: -1.85 (inactive) | z-score [3]: 17.7 (active) | z-score [4]: -0.315 (inactive) | composite z-score [5]: -0.0743 | composite z-score [6]: -0.0762 | composite z-score [7]: 1.08 | composite z-score [8]: 0.0906 | composite z-score [9]: 1.17 | z-score [10]: 0.381 (inactive) | composite z-score [11]: -0.0954 | z-score [12]: 26.7 (active) | z-score [13]: 13.1 (active) | z-score [14]: 1.28 (inactive) | z-score [15]: 1.14 (inactive) | z-score [16]: -0.712 | z-score [17]: 0.849 (inactive) | z-score [18]: 0.849 (inactive) | z-score [19]: -1.41

CC(C)[Si](OCCCNS(=O)(=O)c1ccc(Br)cc1)(C(C)C)C(C)C
composite z-score [1]: 0.0488 | z-score [2]: -5.53 (inactive) | z-score [3]: -0.752 (inactive) | z-score [4]: -0.4 (inactive) | composite z-score [5]: 0.623 | composite z-score [6]: 0.0161 | composite z-score [7]: 0.923 | composite z-score [8]: 0.31 | composite z-score [9]: 0.72 | z-score [10]: 3.27 (inactive) | composite z-score [11]: -0.0236 | z-score [12]: 0.869 (inactive) | z-score [13]: 0.0808 (inactive) | z-score [14]: -3.37 (inactive) | z-score [15]: -0.442 (inactive) | z-score [16]: 4.17 | z-score [17]: 1.84 (inactive) | z-score [18]: -0.843 (inactive) | z-score [19]: -3.06

COc1cc(CO)cc(I)c1O[C@H]1C=C(C(=O)NCCO)C[C@@H](NCCc2c[nH]c3ccccc23)[C@@H]1O
composite z-score [1]: 0.241 | z-score [2]: -3.34 (inactive) | z-score [3]: 2.29 (inactive) | z-score [4]: -2.33 (inactive) | composite z-score [5]: 0.0072 | composite z-score [6]: -0.0954 | composite z-score [7]: 0.75 | composite z-score [8]: 0.237 | composite z-score [9]: 0.888 | z-score [10]: 0.878 (inactive) | composite z-score [11]: 0.335 | z-score [12]: 11.3 (active) | z-score [13]: 0.928 (inactive) | z-score [14]: 1.22 (inactive) | z-score [15]: -0.869 (inactive) | z-score [16]: 2.21 | z-score [17]: -0.912 (inactive) | z-score [18]: -1.4 (inactive) | z-score [19]: -0.447

CO[C@H]1COC(=O)CC=C[C@H](C)COC(=O)[C@@H](OCc2ccccc2)C=C[C@@H]1C
composite z-score [1]: -0.192 | z-score [2]: -4.32 (inactive) | z-score [3]: 0.252 (inactive) | z-score [4]: -1.2 (inactive) | composite z-score [5]: 0.846 | composite z-score [6]: -0.29 | composite z-score [7]: 2.67 | composite z-score [8]: 2.29 | composite z-score [9]: 2.06 | z-score [10]: -0.168 (inactive) | composite z-score [11]: -0.338 | z-score [12]: 0.733 (inactive) | z-score [13]: -1.13 (inactive) | z-score [14]: -0.858 (inactive) | z-score [15]: -2.2 (inactive) | z-score [16]: 1.27 | z-score [17]: 0.837 (inactive) | z-score [18]: -0.234 (inactive) | z-score [19]: 0.164

C/C(=N\O)C(=O)NCCCCCNC(=O)OCc1ccccc1
composite z-score [1]: 0.321 | z-score [2]: -0.564 (inactive) | z-score [3]: 1.67 (inactive) | z-score [4]: -1.47 (inactive) | composite z-score [5]: 1.24 | composite z-score [6]: -0.0471 | composite z-score [7]: 0.228 | composite z-score [8]: 0.173 | composite z-score [9]: 0.371 | z-score [10]: 1.93 (inactive) | composite z-score [11]: -0.194 | z-score [12]: 15.4 (active) | z-score [13]: 2.09 (inactive) | z-score [14]: -0.222 (inactive) | z-score [15]: 0.501 (inactive) | z-score [16]: -0.246 | z-score [17]: -0.459 (inactive) | z-score [18]: 0.0531 (inactive) | z-score [19]: -0.588

C=CC[C@]1(C(=O)OC)N=C(c2ccc(OCCCO)cc2)O[C@H]1c1ccccc1CN=[N+]=[N-]
composite z-score [1]: 0.832 | z-score [2]: -3.72 (inactive) | z-score [3]: 5.1 (inactive) | z-score [4]: -0.911 (inactive) | composite z-score [5]: -1.12 | composite z-score [6]: 0.0232 | composite z-score [7]: 0.101 | composite z-score [8]: -0.0021 | composite z-score [9]: 0.0034 | z-score [10]: 0.919 (inactive) | composite z-score [11]: 0.419 | z-score [12]: 21.2 (active) | z-score [13]: 4.18 (inactive) | z-score [14]: 1.7 (inactive) | z-score [15]: 0.786 (inactive) | z-score [16]: 0.363 | z-score [17]: -3.18 (inactive) | z-score [18]: -0.411 (inactive) | z-score [19]: -2.23

COCCOC(=O)N1C(=O)[C@@]2(c3cc(C#CC4(O)CCCCCC4)ccc31)[C@H](C(=O)N1CCCCCCC1)[C@H]1C(=O)O[C@H](c3ccccc3)[C@H](c3ccccc3)N1[C@@H]2c1ccc(O)cc1
composite z-score [1]: 0.464 | z-score [2]: -4.34 (inactive) | z-score [3]: -0.211 (inactive) | z-score [4]: -1.68 (inactive) | composite z-score [5]: 1.16 | composite z-score [6]: 1.01 | composite z-score [7]: 1.27 | composite z-score [8]: 0.889 | composite z-score [9]: 1.68 | z-score [10]: 1.13 (inactive) | composite z-score [11]: 2.25 | z-score [12]: 0.908 (inactive) | z-score [13]: 0.128 (inactive) | z-score [14]: -0.373 (inactive) | z-score [15]: -0.763 (inactive) | z-score [16]: 1.49 | z-score [17]: 1.5 (inactive) | z-score [18]: 0.372 (inactive) | z-score [19]: 2.35

COCCOC(=O)N1C(=O)[C@@]2(c3cc(C#CCCO)ccc31)[C@H](C(=O)N1CCCCCCC1)[C@H]1C(=O)O[C@H](c3ccccc3)[C@H](c3ccccc3)N1[C@@H]2c1ccc(O)cc1
composite z-score [1]: 0.138 | z-score [2]: -4.07 (inactive) | z-score [3]: -0.815 (inactive) | z-score [4]: -1.28 (inactive) | composite z-score [5]: 1 | composite z-score [6]: 0.74 | composite z-score [7]: 0.678 | composite z-score [8]: 0.922 | composite z-score [9]: 1.06 | z-score [10]: 3.86 (inactive) | composite z-score [11]: 1.6 | z-score [12]: 1.06 (inactive) | z-score [13]: -0.755 (inactive) | z-score [14]: -0.0793 (inactive) | z-score [15]: -1.32 (inactive) | z-score [16]: 5.3 | z-score [17]: 1.7 (inactive) | z-score [18]: 0.807 (inactive) | z-score [19]: 1.67

CO[C@@H]1COC(=O)[C@@H]2CCCN2C(=O)CC=C[C@@H](C)[C@H](OC)COC(=O)[C@@H]2CCCN2C(=O)CC=C[C@H]1C
composite z-score [1]: -0.137 | z-score [2]: -0.381 (inactive) | z-score [3]: -0.292 (inactive) | z-score [4]: -0.559 (inactive) | composite z-score [5]: -0.613 | composite z-score [6]: -0.179 | composite z-score [7]: 0.985 | composite z-score [8]: 0.306 | composite z-score [9]: 2.1 | z-score [10]: 1.11 (inactive) | composite z-score [11]: -0.0984 | z-score [12]: -0.0896 (inactive) | z-score [13]: 0.0184 (inactive) | z-score [14]: 0.11 (inactive) | z-score [15]: -0.113 (inactive) | z-score [16]: 0.956 | z-score [17]: -0.353 (inactive) | z-score [18]: 0.476 (inactive) | z-score [19]: 0.606

From PubChem BioAssay
